Assay results reported in PubChem BioAssay AID1159580 (chemical genetic matrix, 2015).
Several values for one entry are separate records, joined by “and”; a condition that tells them apart may be missing. Equal entries are not always repeated. In all, about 5,500 compounds went through this assay and about 2,000 (36%) were called active. About 18% were inconclusive and are not listed. Rule as the data show it: active = normalized growth mostly below about 0.91 (no sharp cut-off); inconclusive = no clear call, values can overlap the other calls; inactive = mostly above about 0.92. Some of the results follow.

Experiment: chemical genetic growth profiling, strain panel (AID 1159580);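 also: tested at 20 µM; growth read once vehicle control cultures reached saturation at 30 °C; 1 = growth at the plate median or of vehicle wells; lower values mean less growth of the strain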
Conditions: S. cerevisiae deletion strains, growth OD

Measured: normalized growth

CC1(C)CC2C1CCC1(C)OC1CCC2(C)O (centres undefined)
inactive: locus YAL013W, strain DEP1, active compounds read low 1.02 | locus YAL021C, strain ccr4, active compounds read low 1.01 | locus YAL026C, strain drs2, active compounds read low 1.05 | locus YAL030W, strain snc1, active compounds read low 1.03 | locus YBL061C, strain skt5, active compounds read low 1.04 | locus YBR009C, strain hhf1, active compounds read low 1.06 | locus YBR021W, strain FUR4, active compounds read low 1.01 | locus YBR023C, strain chs3, active compounds read low 1.05 | locus YBR171W, strain sec66, active compounds read low 1.06 | locus YBR229C, strain ROT2, active compounds read low 1 | locus YBR231C, strain swc5, active compounds read low 1.04 | locus YBR279W, strain paf1, active compounds read low 1.03 | locus YCL011C, strain gbp2, active compounds read low 1.04 | locus YCL016C, strain dcc1, active compounds read low 1.03 | locus YCL029C, strain bik1, active compounds read low 1.03 | locus YCL061C, strain MRC1, active compounds read low 1.04 | locus YCL069W, strain vba3, active compounds read low 1.04 | locus YCR088W, strain abp1, active compounds read low 1.04 | locus YDL005C, strain med2, active compounds read low 1.03 | locus YDL035C, strain GPR1, active compounds read low 1.03 | locus YDL040C, strain nat1, active compounds read low 1.03 | locus YDL074C, strain BRE1, active compounds read low 1.07 | locus YDL101C, strain DUN1, active compounds read low 1.03 | locus YDL185W, strain tfp1, active compounds read low 1.01 | locus YDL192W, strain arf1, active compounds read low 1.03 | locus YDR001C, strain nth1, active compounds read low 1.03 | locus YDR069C, strain doa4, active compounds read low 1.06 | locus YDR101C, strain arx1, active compounds read low 0.987 | locus YDR137W, strain rgp1, active compounds read low 1.07 | locus YDR159W, strain sac3, active compounds read low 1.11 | locus YDR162C, strain NBP2, active compounds read low 1.06 | locus YDR195W, strain ref2 1.01 | locus YDR297W, strain sur2, active compounds read low 1.05 | locus YDR318W, strain mcm21, active compounds read low 1.04 | locus YDR334W, strain swr1, active compounds read low 1.04 | locus YDR335W, strain msn5, active compounds read low 1.04 | locus YDR388W, active compounds read low 1.02 | locus YDR392W, strain spt3, active compounds read low 1.01 | locus YDR502C, strain sam2, active compounds read low 1.06 | locus YEL003W, strain gim4, active compounds read low 1.04 | locus YEL037C, strain rad23, active compounds read low 1.03 | locus YEL061C, strain CIN8 (second series), active compounds read low 1.03 | locus YEL061C, strain CIN8, active compounds read low 1.02 | locus YER015W, strain faa2, active compounds read low 1.04 | locus YER016W, strain bim1, active compounds read low 1.04 | locus YER110C, active compounds read low 1.01 | locus YER111C, strain swi4, active compounds read low 1.03 | locus YER155C, strain BEM2 (second series), active compounds read low 1.07 | locus YER155C, strain BEM2, active compounds read low 1.03 | locus YER167W, strain BCK2, active compounds read low 1.01 | locus YFR010W, strain ubp6, active compounds read low 1.05 | locus YGL078C, strain dbp3, active compounds read low 1.02 | locus YGL086W, strain mad1, active compounds read low 1.02 | locus YGL167C, strain pmr1, active compounds read low 1.03 | locus YGL173C, strain kem1, active compounds read low 1.06 | locus YGL227W, strain vid30, active compounds read low 1.03 | locus YGL240W, strain doc1, active compounds read low 1.04 | locus YGL248W, strain PDE1, active compounds read low 1.05 | locus YGL253W, strain hxk2, active compounds read low 1.07 | locus YGR135W, strain pre9, active compounds read low 1.04 | locus YGR252W, strain gcn5, active compounds read low 1.17 | locus YHR013C, strain ard1, active compounds read low 1.05 | locus YHR027C, strain rpn1, active compounds read low 1.06 | locus YHR030C, strain SLT2, active compounds read low 1.02 | locus YHR079C, strain IRE1 (second series), active compounds read low 1.01 | locus YHR079C, strain IRE1, active compounds read low 1.04 | locus YHR094C, strain hxt1, active compounds read low 1.01 | locus YHR129C, strain ARP1, active compounds read low 1.02 | locus YHR142W, strain chs7, active compounds read low 1.06 | locus YHR200W, strain rpn10, active compounds read low 1.04 | locus YIL066C, strain RNR3, active compounds read low 1.02 | locus YIL073C, strain SPO22, active compounds read low 1.12 | locus YIL125W, strain kgd1, active compounds read low 1.01 | locus YIR030C, strain dcg1, active compounds read low 1.01 | locus YJL092W, strain hpr5, active compounds read low 1.04 | locus YJL095W, strain BCK1 (second series), active compounds read low 1.03 | locus YJL095W, strain BCK1, active compounds read low 1.08 and 1.04 | locus YJL115W, strain asf1, active compounds read low 1.04 | locus YJL129C, strain trk1, active compounds read low 1.08 | locus YJL134W, strain LCB3, active compounds read low 1.02 | locus YJL154C, strain vps35, active compounds read low 1.03 | locus YJL164C, strain tpk1, active compounds read low 1.04 | locus YJL166W, strain qcr8, active compounds read low 1.05 | locus YJL168C, strain set2, active compounds read low 1.02 | locus YJL187C, strain SWE1 (second series), active compounds read low 1.06 | locus YJL187C, strain SWE1, active compounds read low 1.05 | locus YJR043C, strain POL32, active compounds read low 1.04 | locus YJR066W, strain TOR1, active compounds read low 0.961 | locus YKL009W, strain mrt4, active compounds read low 1.01 | locus YKL068W, active compounds read low 1 | locus YKL085W, strain MDH1 (second series), active compounds read low 1 | locus YKL085W, strain MDH1, active compounds read low 1 | locus YKL160W, strain elf1, active compounds read low 1.02 | locus YKR001C, strain vps1, active compounds read low 1.1 | locus YKR026C, strain gcn3, active compounds read low 1.04 | locus YKR091W, strain srl3, active compounds read low 1.02 | locus YLL001W, strain dnm1, active compounds read low 1.01 | locus YLL026W, active compounds read low 1.04 | locus YLL041C, strain sdh2, active compounds read low 1.03 | locus YLR027C, strain aat2, active compounds read low 1.05 | locus YLR039C, strain RIC1, active compounds read low 1.2 | locus YLR058C, strain SHM2, active compounds read low 1.05 | locus YLR102C, strain apc9, active compounds read low 1.01 | locus YLR113W, strain HOG1, active compounds read low 1.03 | locus YLR221C, strain rsa3, active compounds read low 1.07 | locus YLR258W, strain gsy2, active compounds read low 1.05 | locus YLR262C, strain YPT6 (second series), active compounds read low 1.06 | locus YLR268W, strain sec22, active compounds read low 1.04 | locus YLR320W, strain mms22, active compounds read low 1.07 | locus YLR342W, strain FKS1 (second series), active compounds read low 1.09 | locus YLR342W, strain FKS1, active compounds read low 1.05 | locus YLR357W, strain rsc2, active compounds read low 1.07 | locus YLR370C, strain arc18, active compounds read low 1.04 | locus YLR371W, strain rom2, active compounds read low 0.999 | locus YLR384C, strain iki3, active compounds read low 1.05 | locus YLR418C, strain cdc73, active compounds read low 1.11 | locus YML016C, strain PPZ1, active compounds read low 1.01 | locus YML032C, strain rad52, active compounds read low 1.04 | locus YML120C, strain ndi1, active compounds read low 1.03 | locus YML124C, strain tub3, active compounds read low 0.999 | locus YMR058W, strain fet3, active compounds read low 1.05 | locus YMR078C, strain ctf18, active compounds read low 1.01 | locus YMR125W, strain sto1, active compounds read low 1.05 | locus YMR129W, active compounds read low 1.02 | locus YMR205C, strain PFK2, active compounds read low 1.06 | locus YMR223W, strain ubp8, active compounds read low 1.05 | locus YMR231W, strain pep5, active compounds read low 1.04 | locus YMR263W, strain SAP30, active compounds read low 1.02 | locus YMR307W, strain GAS1, active compounds read low 1.1 | locus YNL067W, strain RPL9B, active compounds read low 1.03 | locus YNL071W, strain lat1, active compounds read low 1.04 | locus YNL128W, strain TEP1, active compounds read low 1.04 | locus YNL153C, strain GIM3, active compounds read low 1.05 | locus YNL183C, strain NPR1, active compounds read low 0.975 | locus YNL209W, strain ssb2, active compounds read low 1.03 | locus YNL233W, strain BNI4, active compounds read low 1.07 | locus YNL248C, strain rpa49, active compounds read low 1.05 | locus YNL250W, strain rad50, active compounds read low 1.04 | locus YNL271C, strain bni1, active compounds read low 1.03 | locus YNL298W, strain CLA4, active compounds read low 1.01 | locus YNL307C, strain MCK1, active compounds read low 1.01 | locus YNL322C, strain KRE1 (second series), active compounds read low 1.04 | locus YNL322C, strain KRE1, active compounds read low 1.02 | locus YNR049C, strain mso1, active compounds read low 1.04 | locus YNR052C, strain pop2, active compounds read low 1.03 | locus YOL006C, strain TOP1, active compounds read low 1.19 | locus YOL012C, strain htz1 1 | locus YOL147C, strain pex11, active compounds read low 1.02 | locus YOR001W, strain rrp6, active compounds read low 1.08 | locus YOR061W, strain CKA2, active compounds read low 1.02 | locus YOR069W, strain VPS5, active compounds read low 1.02 | locus YOR070C, strain gyp1, active compounds read low 1.05 | locus YOR080W, strain dia2, active compounds read low 1.03 | locus YOR083W, strain WHI5, active compounds read low 1.03 | locus YOR106W, strain vam3, active compounds read low 1.04 | locus YOR136W, strain idh2, active compounds read low 1 | locus YOR144C, strain elg1, active compounds read low 1.01 | locus YOR184W, strain ser1, active compounds read low 1.05 | locus YOR231W, strain MKK1, active compounds read low 1.05 | locus YOR265W, strain rbl2, active compounds read low 1.04 | locus YOR270C, strain vph1, active compounds read low 1.14 | locus YOR290C, strain snf2, active compounds read low 1.04 | locus YOR316C, strain cot1, active compounds read low 1 | locus YPL051W, strain arl3, active compounds read low 1.05 | locus YPL055C, strain LGE1, active compounds read low 1.06 | locus YPL078C, strain atp4, active compounds read low 1.02 | locus YPL106C, strain sse1, active compounds read low 1.02 | locus YPL240C, strain hsp82, active compounds read low 1.03 | locus YPL256C, strain CLN2, active compounds read low 1.04 | locus YPR119W, strain clb2, active compounds read low 1.02 | locus YPR141C, strain kar3, active compounds read low 0.991 | locus YPR163C, strain tif3, active compounds read low 1.04 | locus YPR167C, strain met16, active compounds read low 1 | strain wtn01, active compounds read low 1.04
